# According to PubChem BioAssay (Tox21):
# Unmarked numbers belong to inactive results. Inconclusive results are not listed. Where a call stands in place of a potency, no number is given. Active and inactive are the calls of the source. Unless noted, calls follow the shape of the dose curve; as a rule, active = well fitted curve in the direction sought with a large enough effect in the repeat runs; inconclusive = weak or mixed curves; inactive = no such curve, though single readings can be large; an effect the other way counts as inactive or inconclusive.
# How the values were obtained:
# [1] = qHTS assay to identify small molecule antagonists of the estrogen related receptor (ERR) signaling pathway from Tox21 library - cell viability counter screen (AID 1224834); also: nearly all actives have a fitted effect of over 30% in size
# In short: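 ERR cells, 2,000/well; 6 h settle at 37 C/5% CO2; pin-tool compound transfer in DMSO; 17.5 h at 37 C; CellTiter-Fluor, 30 min; fluorescence intensity.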
# [2] = target: Luciferin 4-monooxygenase (Photinus pyralis) (UniProt P08659); test: qHTS assay to identify small molecule inhibitors of firefly luciferase (AID 1224835); also: nearly all actives have a fitted effect of over 25% in size; also: potency is read from the fitted curve at half-maximal effect
# Sequence of Luciferin 4-monooxygenase (Photinus pyralis) (P08659 whole entry, looked up): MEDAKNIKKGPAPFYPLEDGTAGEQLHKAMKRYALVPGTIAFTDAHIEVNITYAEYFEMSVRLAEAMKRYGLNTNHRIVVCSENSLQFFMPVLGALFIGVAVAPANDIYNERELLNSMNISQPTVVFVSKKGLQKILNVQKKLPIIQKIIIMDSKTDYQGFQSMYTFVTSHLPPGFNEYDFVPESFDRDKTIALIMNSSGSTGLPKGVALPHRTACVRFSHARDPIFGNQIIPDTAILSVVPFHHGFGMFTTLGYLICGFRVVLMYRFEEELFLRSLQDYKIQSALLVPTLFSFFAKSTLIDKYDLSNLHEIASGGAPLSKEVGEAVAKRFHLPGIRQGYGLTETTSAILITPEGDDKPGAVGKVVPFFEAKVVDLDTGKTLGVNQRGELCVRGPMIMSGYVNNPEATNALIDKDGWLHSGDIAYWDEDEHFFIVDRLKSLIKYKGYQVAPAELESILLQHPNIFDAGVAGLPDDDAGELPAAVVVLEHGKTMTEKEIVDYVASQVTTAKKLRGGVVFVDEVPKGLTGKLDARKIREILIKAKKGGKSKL
# In short: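 Inhibition of purified Photinus luciferase is measured by luminescence. Substrate levels (D-luciferin, ATP) sit at their KM values. Each compound is tested in a concentration series.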
# [3] = qHTS assay to identify small molecule agonists of the constitutive androstane receptor (CAR) signaling pathway - cell viability counter screen (AID 1224836); also: nearly all actives have a fitted effect of over 45% in size; also: potency is read from the fitted curve at half-maximal effect
# In short: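 HepG2 cells stably carrying hCAR and a CYP2B6-2.2kb reporter were plated 4 h, then given compounds at 15 concentrations plus PK11195 (final 0.75 uM). After 23 h at 37 C, viability was read by CellTiter-Fluor fluorescence.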
# [4] = qHTS assay to identify small molecule antagonists of the constitutive androstane receptor (CAR) signaling pathway - cell viability counter screen (AID 1224837); also: nearly all actives have a fitted effect of over 45% in size; also: potency is read from the fitted curve at half-maximal effect
# In short: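 Viability was measured with CellTiter-Fluor in a HepG2 line carrying stably transfected hCAR and a CYP2B6-2.2kb construct. Cells were exposed for 23 hr at 37 C to 15 compound concentrations with 50 nM CITCO as agonist.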
# [5] = target: Nuclear receptor subfamily 1 group I member 3 (Homo sapiens) (UniProt Q14994); test: qHTS assay to identify small molecule antagonists of the constitutive androstane receptor (CAR) signaling pathway (AID 1224838); also: nearly all actives have a fitted effect of over 40% in size; also: potency is read from the fitted curve at half-maximal effect
# Sequence of Nuclear receptor subfamily 1 group I member 3 (Homo sapiens) (Q14994 whole entry, looked up): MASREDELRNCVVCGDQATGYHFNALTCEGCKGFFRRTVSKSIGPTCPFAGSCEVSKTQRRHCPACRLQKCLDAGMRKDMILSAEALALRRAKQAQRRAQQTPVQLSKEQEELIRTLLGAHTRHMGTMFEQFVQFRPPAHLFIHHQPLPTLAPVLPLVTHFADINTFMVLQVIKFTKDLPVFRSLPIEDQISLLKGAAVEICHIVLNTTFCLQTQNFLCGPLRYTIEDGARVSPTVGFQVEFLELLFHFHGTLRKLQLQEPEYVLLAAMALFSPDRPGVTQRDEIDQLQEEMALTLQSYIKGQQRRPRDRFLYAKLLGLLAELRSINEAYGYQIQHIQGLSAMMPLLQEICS
# In short: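 Antagonist mode used CITCO at a final 50 nM to activate CAR in human hepatoma HepG2 cells carrying stable hCAR and a 2.2 kb CYP2B6 promoter-luciferase construct. Compounds were tested at 15 concentrations over 24 h, with luminescence as the end point.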
# [6] = target: Nuclear receptor subfamily 1 group I member 3 (Homo sapiens) (UniProt Q14994); test: qHTS assay to identify small molecule agonists of the constitutive androstane receptor (CAR) signaling pathway (AID 1224839); also: nearly all actives have a fitted effect of over 15% in size
# In short: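 HepG2 cells stably expressing hCAR and a CYP2B6-2.2kb luciferase reporter were treated with compounds at 15 concentrations plus 0.75 uM PK11195 (final) for 24 h at 37 C; luminescence was read after ONE-Glo addition.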
# [7] = qHTS assay to identify small molecule antagonists of the estrogen related receptor signaling pathway with the pleiotropic PPARgamma coactivator (PGC) from Tox21 10K library - cell viability counter screen (AID 1224840; active = well fitted cell-killing curve with a large enough effect in the repeat runs, not every such curve was filed as active; also: nearly all actives have a fitted effect of over 40% in size)
# In short: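 Multiplexed viability counter screen in the PGC/ERR cell line: cells treated with DMSO-dissolved compounds for 17.5 hours at 37 C, then viability measured as CellTiter-Fluor fluorescence.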
# [8] = qHTS assay to identify small molecule agonists of the hypoxia (HIF-1) signaling pathway (AID 1224846; active = well fitted activation curve with a large enough effect in the signal ratio in the repeat runs, not every such curve was filed as active; the % refers to the signal ratio)
# In short: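 Compounds from the Tox21 10K library, dissolved in DMSO, are tested for induction of a hypoxia response element–controlled beta-lactamase reporter in ME-180 cells. Exposure lasts 17 hrs at 37C after a 5 hr settling period, followed by CCF4-AM FRET substrate.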
# [9] = qHTS assay to identify small molecule agonists of H2AX - cell viability counter screen (AID 1224847; calls by dose curve; also: top concentration of the series differs between compounds; nearly all actives have a fitted effect of over 30% in size)
# In short: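 Wild-type CHO-K1 cells (10% FBS medium) were plated overnight at 37C, exposed to compounds at 15 concentrations for 3 hr at 37C (0.76% DMSO final), and viability was read as CellTiter-Glo luminescence after 30 min at room temperature.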
# [10] = qHTS RealTime-Glo MT Cell Viability Assay in HepG2 cells - 24 hour (AID 1224867); also: nearly all actives have a fitted effect of over 50% in size
# In short: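 HepG2 cells (600/well) were dispensed with RealTime-Glo reagents, incubated 5 h at 37 °C, then treated with compounds in DMSO for up to 40 h. Nonlytic NanoLuc luminescence reflecting viable cells was read at each stated time point.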
# [11] = qHTS RealTime-Glo MT Cell Viability Assay in HEK293 cells - 32 hour (AID 1224868); also: top concentration of the series differs between compounds; nearly all actives have a fitted effect of over 50% in size
# In short: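 HEK293 cells seeded with NanoLuc/prosubstrate reagent, rested 5 h at 37 C, then dosed and kept at 37 C up to 40 h. Nonlytic real-time luminescence from viable cells read at 0, 8, 16, 24, 32 and 40 h.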
# [12] = A CellTox Green Cytotoxicity Assay to monitor cytotoxicity in HEK293 cells - 0 hour (AID 1224869); also: nearly all actives have a fitted effect of over 50% in size
# In short: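 Cells (HEK293, 600/well) and dye reagent are dispensed together. After 5 h at 37 C, 23 nL compound is pinned in. Plates stay at 37 C for 40 h with fluorescence read at 0h, 8h, 16h, 24h, 32h and 40h.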
# [13] = qHTS RealTime-Glo MT Cell Viability Assay in HepG2 cells - 40 hour (AID 1224870); also: nearly all actives have a fitted effect of over 50% in size
# In short: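 Real-time viability: cells seeded at 600 per well together with NanoLuc and cell-permeant prosubstrate, compounds added after 5 h incubation. Luminescence tracked at 0, 8, 16, 24, 32 and 40 h of exposure.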
# [14] = target: Thyrotropin receptor (Homo sapiens) (UniProt P16473); test: qHTS assay to identify small molecule agonists of the thyroid stimulating hormone receptor (TSHR) signaling pathway (AID 1224843; calls by dose curve; also: nearly all actives have a fitted effect of over 45% in size)
# Sequence of Thyrotropin receptor (Homo sapiens) (P16473 whole entry, looked up): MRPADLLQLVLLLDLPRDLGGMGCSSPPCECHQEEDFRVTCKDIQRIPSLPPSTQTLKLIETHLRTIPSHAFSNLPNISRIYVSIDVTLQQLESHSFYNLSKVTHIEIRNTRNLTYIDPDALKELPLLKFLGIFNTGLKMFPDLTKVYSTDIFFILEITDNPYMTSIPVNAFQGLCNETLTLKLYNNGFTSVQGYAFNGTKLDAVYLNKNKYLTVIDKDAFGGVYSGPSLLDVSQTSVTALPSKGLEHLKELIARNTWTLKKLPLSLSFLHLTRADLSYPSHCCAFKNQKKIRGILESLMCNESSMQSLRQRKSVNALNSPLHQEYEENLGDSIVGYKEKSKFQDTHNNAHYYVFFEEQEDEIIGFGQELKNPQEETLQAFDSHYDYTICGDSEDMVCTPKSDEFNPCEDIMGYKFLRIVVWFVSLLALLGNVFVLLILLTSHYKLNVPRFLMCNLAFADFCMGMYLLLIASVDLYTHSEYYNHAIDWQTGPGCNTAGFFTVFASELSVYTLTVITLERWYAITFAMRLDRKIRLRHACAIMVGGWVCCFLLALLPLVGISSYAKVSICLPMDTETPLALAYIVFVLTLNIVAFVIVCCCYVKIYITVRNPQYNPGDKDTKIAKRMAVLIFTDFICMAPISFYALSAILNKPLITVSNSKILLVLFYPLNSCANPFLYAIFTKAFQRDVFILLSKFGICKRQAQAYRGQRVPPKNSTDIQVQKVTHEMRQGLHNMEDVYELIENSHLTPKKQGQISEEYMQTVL
# In short: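 A cell-based cAMP HTRF format was run in TSHR-transfected HEK293 cells, 800 per well. Treatment: 30 min, room temperature. Detection: 1 h with labelled cAMP and anti-cAMP cryptate. Concentration-response over 15 points, three replicates.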
# [15] = qHTS assay to identify small molecule agonists of the hypoxia (HIF-1) signaling pathway - cell viability counter screen (AID 1224844; calls by dose curve; also: nearly all actives have a fitted effect of over 50% in size)
# In short: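 Cytotoxicity was measured in parallel with the HRE-driven beta-lactamase readout: after 17 hrs of compound exposure at 37C, HRE-bla ME-180 cells received CellTiter-Glo and luminescence was recorded 30 min later.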
# [16] = qHTS assay to identify small molecule agonists of H2AX (AID 1224845; active = well fitted activation curve with a large enough effect in the signal ratio in the repeat runs, not every such curve was filed as active; the % refers to the signal ratio)
# In short: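 Phospho-H2AX Ser139 measured by HTRF (ex 320 nm; em 665 and 620 nm) after 24 hr antibody incubation. Compounds, 15 concentrations, 0.76% DMSO, were applied to CHO-K1 cells for 3hr at 37C before lysis.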
# [17] = qHTS assay to identify small molecule antagonists of the estrogen related receptor (ERR) signaling pathway from Tox21 library (AID 1224848); also: nearly all actives have a fitted effect of over 50% in size
# In short: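 ERR cell line, 2,000 cells/well. 6 h settle, then compound (DMSO) added; 18 h at 37 C; ONE-Glo luminescence after 30 min RT.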
# [18] = qHTS assay to identify small molecule antagonists of the estrogen related receptor signaling pathway with the pleiotropic PPARgamma coactivator (PGC) from Tox21 10K library (AID 1224841; call rule not given here)
# In short: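 Steps: plate 2,000 PGC/ERR cells per well; incubate 6 h at 37 C with 5% CO2; transfer compounds from DMSO stocks by pin tool; incubate 18 h at 37 C; add One-Glo; measure luminescence 30 min later.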
# [19] = qHTS assay to identify small molecule agonists of the estrogen related receptor signaling pathway with the pleiotropic PPARgamma coactivator (PGC) from Tox21 10K library (AID 1224842); also: nearly all actives have a fitted effect of over 15% in size
# In short: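 Luminescence from One-Glo (30 min, room temperature) measured after PGC/ERR cells had 18 h at 37 C with pinned compound (23 nL in DMSO). Cells had been seeded at 2,000 per well and pre-incubated 6 h.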
# [20] = qHTS assay to identify small molecule agonists of the estrogen related receptor (ERR) signaling pathway from Tox21 library (AID 1224849; calls by dose curve; also: nearly all actives have a fitted effect of over 15% in size); conditions: ERR reporter cell line, ONE-Glo luciferase, 18 h; at 92.4 µM (top of the series) unless noted
# In short: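 Cells carrying the ERR reporter were plated and allowed to settle for 6 h, exposed to library compounds for 18 h at 37 C, then lysed with ONE-Glo and luminescence measured.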
structure (smiles),measurement,setting,value
C=C(C)C(=O)OCCN(C)C,Potency,[1],inactive
same,Potency,[2],inactive
same,Potency,[3],inactive
same,Potency,[4],inactive
same,Potency,[5],inactive
same,Potency,[6],inactive
same,Potency,[7],inactive
same,outcome,[8],inactive
same,Potency,[9],inactive
same,Potency,[10],inactive
same,Potency,[11],inactive
same,Potency,[12],inactive
same,Potency,[13],inactive
O=C=NC1CCC(CC2CCC(N=C=O)CC2)CC1 (stereo not given),Potency,[1],inactive
same,Potency,[2],inactive
same,Potency,[3],inactive
same,Potency,[4],inactive
same,Potency,[5],inactive
same,Potency,[6],inactive
same,Potency,[14],inactive
same,Potency,[15],inactive
same,Potency,[16],inactive
same,outcome,[8],inactive
same,Potency,[9],inactive
same,Potency,[10],inactive
same,Potency,[11],inactive
same,Potency,[12],inactive
same,Potency,[13],inactive
Cn1c(N)nc2nc[nH]c2c1=O,Potency,[1],inactive
same,Potency,[2],inactive
same,Potency,[3],inactive
same,Potency,[4],inactive
same,Potency,[5],48 µM (active)
same,Potency,[6],inactive
same,Potency,[7],inactive
same,Potency,[14],inactive
same,Potency,[15],inactive
same,outcome,[8],inactive
same,Potency,[9],inactive
same,Potency,[10],inactive
same,Potency,[12],inactive
same,Potency,[13],inactive
CC(C)(C)C1CCCCC1O (stereo not given),Potency,[1],inactive
same,Potency,[2],inactive
same,Potency,[3],inactive
same,Potency,[4],inactive
same,Potency,[5],inactive
same,Potency,[6],inactive
same,Potency,[7],inactive
same,Potency,[14],inactive
same,Potency,[15],inactive
same,Potency,[16],inactive
same,Potency,[10],inactive
same,Potency,[11],inactive
same,Potency,[12],inactive
same,Potency,[13],inactive
CCOC(=O)CC(=O)c1cc(F)c(Cl)nc1Cl,Potency,[1],inactive
same,Potency,[2],40.9 µM (active)
same,Potency,[3],inactive
same,Potency,[4],inactive
same,Potency,[5],inactive
same,Potency,[6],inactive
same,Potency,[7],inactive
same,Potency,[16],inactive
same,outcome,[8],inactive
same,Potency,[10],inactive
same,Potency,[12],inactive
same,Potency,[13],inactive
CCCCC(CC)(CO)CO,Potency,[1],inactive
same,Potency,[2],inactive
same,Potency,[3],inactive
same,Potency,[4],inactive
same,Potency,[5],inactive
same,Potency,[6],inactive
same,Potency,[7],inactive
same,Potency,[14],inactive
same,Potency,[15],inactive
same,Potency,[16],inactive
same,Potency,[9],inactive
same,Potency,[10],inactive
same,Potency,[11],inactive
same,Potency,[12],inactive
same,Potency,[13],inactive
NC1CCN(c2nc3c(cc2F)c(=O)c(C(=O)O)cn3-c2ccc(F)cc2F)C1 (stereo not given),Potency,[1],inactive
same,Potency,[2],inactive
same,Potency,[3],inactive
same,Potency,[4],inactive
same,Potency,[5],inactive
same,Potency,[7],inactive
same,Potency,[14],inactive
same,Potency,[15],inactive
same,Potency,[16],inactive
same,outcome,[8],inactive
same,Potency,[17],inactive
same,Potency,[10],inactive
same,Potency,[11],inactive
same,Potency,[12],inactive
same,Potency,[13],inactive
CCCC(=O)OCC,Potency,[1],inactive
same,Potency,[2],inactive
same,Potency,[3],inactive
same,Potency,[4],inactive
same,Potency,[5],inactive
same,Potency,[6],inactive
same,Potency,[7],inactive
same,Potency,[14],inactive
same,Potency,[15],inactive
same,outcome,[8],inactive
same,Potency,[9],inactive
same,Potency,[10],inactive
same,Potency,[12],inactive
same,Potency,[13],inactive
O=C(NS(=O)(=O)/C=C/c1cccs1)c1ccc(F)cc1Br,Potency,[1],inactive
same,Potency,[2],inactive
same,Potency,[3],inactive
same,Potency,[4],inactive
same,Potency,[5],inactive
same,Potency,[6],inactive
same,Potency,[7],inactive
same,Potency,[15],inactive
same,Potency,[16],inactive
same,outcome,[8],inactive
same,Potency,[9],inactive
same,Potency,[10],inactive
same,Potency,[12],inactive
same,Potency,[13],inactive
CCOc1ccc(NC(=O)CC(C)=O)cc1,Potency,[1],inactive
same,Potency,[2],inactive
same,Potency,[3],inactive
same,Potency,[4],inactive
same,Potency,[5],inactive
same,Potency,[6],inactive
same,Potency,[18],inactive
same,Potency,[19],inactive
same,Potency,[15],inactive
same,Potency,[16],inactive
same,outcome,[8],inactive
same,Potency,[9],inactive
same,Potency,[17],inactive
same,"activity change, positive = activation",[20],-8.93%
same,Potency,[10],inactive
same,Potency,[11],inactive
same,Potency,[12],inactive
same,Potency,[13],inactive
O=[N+]([O-])c1cc[n+]([O-])cc1,Potency,[1],inactive
same,Potency,[2],inactive
same,Potency,[3],30.6 µM (active)
same,Potency,[4],30.6 µM (active)
same,Potency,[5],43.3 µM (active)
same,Potency,[6],inactive
same,Potency,[9],inactive
same,Potency,[11],inactive
same,Potency,[12],inactive
N#CCCNCCC#N,Potency,[1],inactive
same,Potency,[2],inactive
same,Potency,[3],inactive
same,Potency,[4],inactive
same,Potency,[6],inactive
same,Potency,[7],inactive
same,Potency,[14],inactive
same,Potency,[15],inactive
same,Potency,[16],inactive
same,Potency,[9],inactive
same,Potency,[10],inactive
same,Potency,[11],inactive
same,Potency,[12],inactive
same,Potency,[13],inactive
NC[C@H]1O[C@H](O[C@H]2[C@H](O)[C@@H](O[C@H]3O[C@H](CO)[C@@H](O)[C@H](N)[C@H]3O)[C@H](N)C[C@@H]2N)[C@H](O)[C@@H](O)[C@@H]1O,"viability change, negative = cytotoxic",[1],-5.48% [at 8.39 µM]
same,"activity change, negative = inhibition",[2],8.02% [at 10.5 µM]
same,"viability change, negative = cytotoxic",[3],-3.02% [at 8.39 µM]
same,"activity change, negative = cytotoxicity",[4],2.42% [at 8.39 µM]
same,"viability change, negative = cytotoxic",[7],5.71% [at 8.39 µM]
same,activation,[19],1.17% [at 8.39 µM]
same,activation,[14],-0.345% [at 8.39 µM]
same,"activity change, negative = cytotoxicity",[15],-8.41% [at 6.97 µM]
same,"activity, negative = inhibition",[17],17.9% [at 8.39 µM]
same,"activity change, positive = activation",[20],8.77% [at 8.39 µM]
same,"activity change, negative = cytotoxicity",[10],-0.929% [at 6.97 µM]
same,cytotoxicity,[12],6.99% [at 6.97 µM]
same,"activity change, negative = cytotoxic",[13],-6.23% [at 6.97 µM]
